CCHF vOTU inh: blocks the CCHF virus ovarian tumor domain protease. CCHFV vOTU protease, Pep-AMC fluorescence. inhibition, % at 11.5 µM. 370,000 tested, 0.55% active
3CLpro inhibitor: SARS-CoV 3CLpro protease inhibition. P0C6X7. recombinant SARS-CoV 3CLpro, quenched FRET peptide cleavage. inhibition, % at 6 µM. 290,000 tested, 0.14% active. AID 1706; in the data active = inhibition above about 12%
Mtb FBA inh: inhibitors of M. tuberculosis fructose-bisphosphate aldolase | purified M. tuberculosis FBA, fluorescence read-out | inhibition, % at 1 µM | 360,000 tested, 2.3% active | P9WQA3; in the data active = inhibition above about 27%
Target sequence (P9WQA3 whole entry, looked up): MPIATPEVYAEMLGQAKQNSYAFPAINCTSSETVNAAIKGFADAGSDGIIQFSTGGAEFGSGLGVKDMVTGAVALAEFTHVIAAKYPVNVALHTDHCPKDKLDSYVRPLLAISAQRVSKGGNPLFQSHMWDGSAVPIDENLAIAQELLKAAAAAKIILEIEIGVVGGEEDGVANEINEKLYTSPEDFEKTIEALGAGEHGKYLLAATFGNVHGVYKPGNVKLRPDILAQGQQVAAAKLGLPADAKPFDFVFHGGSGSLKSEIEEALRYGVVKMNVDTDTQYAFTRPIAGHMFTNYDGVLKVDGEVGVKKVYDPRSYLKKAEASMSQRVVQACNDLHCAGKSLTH
VHR inh abs: DUSP3 (human) phosphatase inhibition. recombinant VHR phosphatase, pNPP absorbance. inhibition, % at 13.3 µM. 290,000 tested, 0.52% active; in the data active = inhibition above about 50%
Target sequence (P51452 whole entry, looked up): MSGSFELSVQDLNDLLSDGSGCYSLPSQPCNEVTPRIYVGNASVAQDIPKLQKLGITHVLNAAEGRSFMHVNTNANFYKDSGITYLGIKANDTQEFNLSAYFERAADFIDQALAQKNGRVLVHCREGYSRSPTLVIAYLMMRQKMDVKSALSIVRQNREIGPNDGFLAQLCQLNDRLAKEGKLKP
RecA splice inh: Mtb RecA intein splicing inhibition. P9WHJ3. cell-free RecA intein splicing, fluorescence. inhibition, % (test concentration not listed). 290,000 tested, 0.75% active. AID 2221; in the data active = inhibition above about 30%
GDH-TPI inh: counter-screen for M. tuberculosis FBA inhibitors: GDH-TPI coupled enzymes; GDH-TPI coupled enzyme counterscreen, NADH absorbance; inhibition, % at 4.8 µM; 360,000 tested, 1.2% active; AID 588335
Of the large screens only hits and unclear results are named; the others gave an inactive call. A selection: hits, their analogues and other compounds. The true share with any hit is near 4.7%. Cut-off read from the data, not from the text of the source, unless noted: active = inhibition above about 30%; inactive = the rest.

CCn1c(COc2ccc(Cl)cc2)nnc1SC1CCc2ccccc2C1=O (stereo unspecified)	RecA splice inh 62
CC(NC(=O)C(NC(=O)OCc1ccccc1)C(C)O)C(=O)OCc1ccccc1 (stereo unspecified)	none (no result: 3CLpro inhibitor, Mtb FBA inh, VHR inh abs, RecA splice inh, GDH-TPI inh)
N#Cc1nc(-c2ccccc2F)oc1NCc1ccccc1	Mtb FBA inh 141.5
CSc1ccccc1NS(=O)(=O)c1ccc2c(c1)OCCO2	none
CN(C)c1nc(N)c([N+](=O)[O-])c(NCc2ccccc2)n1	GDH-TPI inh 42
CCN1C(=O)CSC1=Nc1ccc(C(=O)OC)cc1	none (no result: 3CLpro inhibitor, VHR inh abs, RecA splice inh)
O=C(c1cnc2c(c1)COc1ccc(Cl)cc1-2)c1ccccc1O	VHR inh abs 50.4
COc1ccc(C(=O)N/N=C\C(C)=C\c2ccccc2)cc1OC	GDH-TPI inh 51.0 (no result: 3CLpro inhibitor, VHR inh abs)
Cc1cccn2c(=O)c3cc(C(=O)NCc4ccco4)c(=N)n(C4CCCCC4)c3nc12	Mtb FBA inh 85 (no result: CCHF vOTU inh)
CN(C)c1ccc(C(=O)C(O)c2ccccc2Cl)cc1 (stereo unspecified)	GDH-TPI inh 46 (no result: 3CLpro inhibitor, VHR inh abs, RecA splice inh)
COc1ccc2cc(/C=C/C(=O)N3CCN(CC(=O)N4CCCCCC4)CC3)ccc2c1	Mtb FBA inh 30 (no result: CCHF vOTU inh, RecA splice inh)
Cc1ccc(S(=O)(=O)CCC(=O)OC2CC(C)OC2=O)cc1 (stereo unspecified)	none (no result: 3CLpro inhibitor, VHR inh abs, RecA splice inh)
O=C(NCC1(c2ccccc2)CCCC1)C(=O)NCC1(c2ccccc2)CCCC1	none
COc1ccc(CN(CC(=O)NCc2ccc(F)cc2)C(=O)CCC(=O)Nc2cc(C)ccn2)cc1	none
COc1cc(NC(=O)Cn2cnc3c(NCc4ccccc4)ncnc32)cc(OC)c1OC	none (no result: 3CLpro inhibitor, VHR inh abs, RecA splice inh)
O=c1[nH]c(NCCO)nc2c1C1(CCCC1)Cc1ccccc1-2	Mtb FBA inh 112
C#CCOCCOCCOCCNc1nc(N2CCN(C(=O)C([C@@H](C)O)n3cc([C@@H](N)CCCCN)nn3)CC2)nc(N2CCN(C(=O)C([C@@H](C)O)n3cc([C@@H](N)CCCCN)nn3)CC2)n1 (stereo partly specified)	none (no result: 3CLpro inhibitor, VHR inh abs, RecA splice inh)
COc1ccc(/C=N/Nc2cc(C)nc(-n3nc(C)cc3C)n2)c(OC)c1	GDH-TPI inh 37
CN(C)CCCNC(=O)/C(=C\c1ccc(-c2cccc([N+](=O)[O-])c2)o1)NC(=O)c1ccccc1	GDH-TPI inh 35
CCCc1cc(NCCCO)n2c(nc3ccccc32)c1C#N	Mtb FBA inh active
COCCNC(=O)C1(C)CCCN(C(=O)c2ccc(C(=O)OC)cc2)C1 (stereo unspecified)	none (no result: 3CLpro inhibitor, VHR inh abs, RecA splice inh)
CSc1ccc(OC2(C)CCN(Cc3ccc(OC(C)C)cc3)C2)cc1 (stereo unspecified)	none (no result: 3CLpro inhibitor, VHR inh abs, RecA splice inh)
O=C(Cc1ccccc1)c1ccc(O)cc1O	GDH-TPI inh 38.1 (no result: 3CLpro inhibitor, VHR inh abs, RecA splice inh)
Cc1cc(OCC(=O)Nc2c(C)n(C)n(-c3ccccc3)c2=O)c2c3c(c(=O)oc2c1)CCC3	none (no result: CCHF vOTU inh, 3CLpro inhibitor, Mtb FBA inh, RecA splice inh, GDH-TPI inh)
COc1cc2c(cc1OC)-c1cc(NC3CC3)nc(=O)n1CC2	GDH-TPI inh 37
C(=N\N1CCOCC1)/c1cn(-c2ccccc2)nc1-c1ccccc1	none
CC1(C(=O)NCc2ccccc2)CN(S(C)(=O)=O)CC(=O)N1CCc1c[nH]c2ccccc12 (stereo unspecified)	none (no result: 3CLpro inhibitor, Mtb FBA inh, VHR inh abs, RecA splice inh, GDH-TPI inh)
CCOC(=O)COc1cc(OCC(=O)OCC)c2c3c(c(=O)oc2c1)CCCC3	Mtb FBA inh 160
N#Cc1nc(-c2cccs2)oc1NCCN1CCOCC1	Mtb FBA inh 194.9, GDH-TPI inh 31.6
CCN(CC)CCNc1ncnc2c1[nH]c1ccc(OC)cc12	none (no result: CCHF vOTU inh, Mtb FBA inh, VHR inh abs, GDH-TPI inh)
Cc1ccc(C(=O)Sc2cccccc2=O)cc1	none
O=C1NC(NS(=O)(=O)c2ccccc2)(C(F)(F)F)C(=O)N1Cc1ccccc1 (stereo unspecified)	none
O=C(Nc1ccc(F)c(Cl)c1)C1CC(=O)n2c(nc3ccccc32)N1 (stereo unspecified)	VHR inh abs 53.0
Cc1ccc([N+](=O)[O-])cc1-c1ccc(/C=N\n2nnnc2N)o1	none
CC(C)CN(CC(C)C)C(=O)CSc1nc2cccnc2n1C	none (no result: 3CLpro inhibitor, Mtb FBA inh, VHR inh abs, RecA splice inh, GDH-TPI inh)
CC(=O)NC(c1ccco1)c1cc(Cl)c2ccc(Cl)nc2c1O (stereo unspecified)	none (no result: 3CLpro inhibitor, VHR inh abs, RecA splice inh)
CCC1(C)Cc2ccccc2-c2nc(NCCO)[nH]c(=O)c21 (stereo unspecified)	Mtb FBA inh 171
Cc1nn(-c2ccc(F)cc2F)c(=O)c2noc(C)c12	none
CCCn1c(C)nc2c(c1=O)c1nc3ccccc3nc1n2CCC1=CCCCC1	Mtb FBA inh 91.3

Screening data (PubChem)
